D3 ag: qHTS of D3 Dopamine Receptor Agonist: qHTS; D(3) dopamine receptor (Homo sapiens), P35462; D3R DiscoveRx beta-arrestin cells, luminescence, 90 min; max activation, %; 410,000 tested, 0.58% active; AID 652048, 2013; in the data active = max activation above about 30%; also: 0% is about no effect
Target sequence (P35462 whole entry, looked up): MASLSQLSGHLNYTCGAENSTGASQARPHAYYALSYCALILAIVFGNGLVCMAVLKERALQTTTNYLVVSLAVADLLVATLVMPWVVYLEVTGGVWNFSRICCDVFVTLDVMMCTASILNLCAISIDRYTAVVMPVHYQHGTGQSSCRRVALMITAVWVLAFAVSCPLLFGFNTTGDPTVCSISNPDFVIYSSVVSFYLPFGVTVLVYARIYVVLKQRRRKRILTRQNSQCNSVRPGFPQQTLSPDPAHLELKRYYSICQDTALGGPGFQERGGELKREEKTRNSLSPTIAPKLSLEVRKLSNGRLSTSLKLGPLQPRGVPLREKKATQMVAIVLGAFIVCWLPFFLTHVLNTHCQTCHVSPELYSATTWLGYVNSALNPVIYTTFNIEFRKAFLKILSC
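Cells at 1500/well, incubated overnight, then treated with pinned compounds (dopamine as control) for 90 min at 37 degrees C. DiscoveRx reagent added for 30 - 60 minutes at room temperature; luminescence read.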
ATXN viability: Viability Counterscreen for Primary qHTS for Inhibitors of ATXN expression; AID 651635, 2014; S2 cells (HEK-293 line with an ATXN2-luciferase reporter) viability, CellTiter-Fluor protease fluorescence, 24 h; 400,000 tested, 0.49% active; Potency, µM (series often up to 56.7 µM), hits mostly cytotoxic; also: potency is read from the fitted curve at half-maximal effect; nearly all actives have a fitted effect of over 40% in size
IL-1B inflam inh: qHTS for Inhibitors of Inflammasome Signaling: IL-1-beta AlphaLISA Primary Screen; THP-1 LPS/ATP IL-1B secretion, AlphaLISA, 16 h; stronger effect = lower value; 360,000 tested, 4.7% active; activity change, % at 57.5 µM; in the data active = activity change below about -50%; inconclusive = mostly about -30% to -49%; also: % is scaled to controls: 0 for no effect and ±100 for the full control effect
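THP-1 cells pretreated 1 hr with compounds (up to 57.5 uM final), then stimulated with LPS (250 ng/mL final) plus ATP (1.25 mM final); secreted IL-1B measured by AlphaLISA after 16 hr, decreased signal indicating inhibition.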
ATXN2 expr inh: Primary qHTS for Inhibitors of ATXN expression. 360,000 tested, 0.72% active. Potency, µM (series often up to 57 µM), for the others: at the highest dose activity change, negative = inhibition, hits mostly inhibitors. HEK-293 ATXN2-luciferase reporter, luminescence, 24 h; also: potency is read from the fitted curve at half-maximal effect; % is scaled to controls: 0 for no effect and ±100 for the full control effect; nearly all actives have a fitted effect of over 55% in size
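ATXN2-luciferase reporter cells (luciferase flanked by upstream and downstream ATXN2 gene portions) were treated 24 h at 37 °C with compounds at up to 57 uM. SteadyGlo luminescence gave expression; GF-AFC fluorescence gave viability.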
Integrin act MD: qHTS for Activators of Integrin-Mediated Alleviation for Muscular Dystrophy; AID 624291, 2012; 350,000 tested, 0.064% active; Potency, µM (titrated, usually from 38.3 µM), for the others: top-dose activation, actives largely listed as activators; alpha7betagal myoblasts, beta-gal FDG fluorescence, 48 h;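 also: potency is read from the fitted curve at half-maximal effect; 100% = response of the positive control SU9516; nearly all actives have a fitted effect of over 60% in size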
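alpha7betagal+/- myoblasts (passage 13, 250/well) treated 48 h at 37C with compounds at 1:260 dilution of DMSO stock. Lysed, then beta-galactosidase activity read as FDG fluorescence (ex 480/em 540) after 30 min, with pre-read for autofluorescence.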
D3 antag: qHTS of D3 Dopamine Receptor Antagonist: qHTS | 360,000 tested, 2.5% active | max response, negative = inhibition, % | D(3) dopamine receptor (Homo sapiens), P35462 | D3R cells, DiscoveRx beta-arrestin luminescence, antagonist mode; stronger effect = lower value | AID 652054, 2013; in the data active = max response below about -50%; inconclusive = no clear call, values can overlap the other calls; also: % is scaled to controls: 0 for no effect and ±100 for the full control effect
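Cells plated overnight at 1500 cells/well, then exposed to library compounds with dopamine controls for 90 minutes at 37 degrees C. DiscoveRx reagent added for 30–60 minutes at room temperature; luminescence read, quantitative HTS format.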
An asterisk follows results filed as active; i = inactive; u = inconclusive; x = no result given. The list is not random: actives were taken first. Their share in the collection is about 7%. Unless noted, calls follow the shape of the dose curve; as a rule, active = well fitted curve in the direction sought with a large enough effect; inconclusive = small, poorly fitted or top-dose-only effect, or another doubt; inactive = no such curve, though single readings can be large; an effect the other way counts as inactive or inconclusive.

SMILES | D3 ag | ATXN viability | IL-1B inflam inh | ATXN2 expr inh | Integrin act MD | D3 antag
COc1ccc(OCCN(C)Cc2ccccc2)cc1 | -6 | i | -10 | 7% | -2% | u
CCCCCC[N+](C)(C)CC/C=C1/c2ccccc2Sc2ccc(Cl)cc21 | -10 | u | -24 | u | 36% | -105*
Cc1nn(CC(=O)NCCC2=CCCCC2)c(C)c1S(=O)(=O)N(C)C | 4 | i | 22 | 6% | -7% | 1
O=C(/C=C/c1ccccc1)NCCC1=CCCCC1 | -1 | u | 0 | 64% | 13% | 2
CCCCNC(=O)CCCCn1c(=S)[nH]c2c([nH]c3ccc(OC)cc32)c1=O | 1 | u | 17 | x | -41% | 4
O=S(=O)(Nc1cccnc1)c1ccc(Cl)c(C(F)(F)F)c1 | -2 | i | 5 | -7% | 18% | -51*
O=C1C=CCCC1 | 15 | i | -14 | 7% | x | -8
COc1ccc(-n2nnnc2C(c2cccs2)N2CCN(C/C=C/c3ccccc3)CC2)cc1 (centres undefined) | -23 | i | 0 | -6% | x | -60*
Cn1c(=O)[nH]c(=O)c2c1nc(CN1CCOCC1)n2CCCO | 15 | i | 17 | 1% | 7% | 10
COC(=O)COC(=O)c1ccc(Oc2nc(OC)nc(N(C)C)n2)cc1 | 1 | x | -29 | x | 1% | 12
O=C(c1ccc(CS(=O)Cc2cccc(Cl)c2)o1)N1CCN(c2ccc(F)cc2)CC1 (centres undefined) | -3 | i | -11 | x | -2% | 27
COc1ccc(C2c3ccc4ccccc4c3Oc3ncn(CCCO)c(=N)c32)cc1OC (centres undefined) | -3 | u | -55* | u | -63% | 0
CC(C)c1onc(C(=O)Nc2cccnc2Cl)c1[N+](=O)[O-] | -18 | i | 4 | 5% | -9% | 1
COc1ccc(S(=O)(=O)N(C)CC(=O)NCc2ccc3c(c2)OCO3)cc1 | 5 | i | 18 | 11% | 3% | 16
Cc1oc2c(c1C(=O)NCc1cccnc1)C(=O)c1ccccc1C2=O | -7 | 2.8µM* | -81* | 2.8µM* | 0% | -72*
CC1(C)OC2CC3C4CC(F)C5=CC(=O)C=CC5(C)C4(F)C(O)CC3(C)C2(C(=O)CO)O1 (centres undefined) | -6 | i | -50* | -16% | 11% | 11
CCC(=O)c1ccc(OCC(O)CN(CCc2ccccc2)Cc2ccccc2)cc1 (centres undefined) | -23 | i | -80* | u | -40% | u
CN1CCN(C(=O)CN(Cc2ccc(Cl)cc2)S(C)(=O)=O)CC1 | 7 | i | 24 | -3% | -12% | -10
O=C(c1cc(COc2ccc(F)cc2Cl)on1)N(CCO)Cc1cccs1 | -7 | i | -28 | 13% | 45% | -9
COCCNC(=S)N1CCC(c2nc(-c3ccc(F)cc3)no2)CC1 | -7 | i | 21 | -28% | u | -2
CCOc1ccc(/C=N/N(C)c2ccccc2)cc1OC | 1 | i | u | 84% | -4% | -54*
COc1ccc(NC2=NC3(CCCCC3)N=C(N)N2)cc1 | 0 | i | -85* | 3% | -4% | -13
O=C1NC[C@H](Cc2ccccc2)N(C[C@H]2CCCN2C[C@H](Cc2ccc(O)cc2)N2C[C@H](Cc3ccc(O)cc3)N(CC3CCCCCC3)C(=O)C2=O)C1=O | -15 | i | u | 0% | 37% | 3
COc1ccc(CNC(=O)c2sc3nc4c(c(C(F)(F)F)c3c2N)CCC4)cc1OC | 3 | i | u | -14% | 0% | 0

Screening data as filed in PubChem BioAssay.
